# Source: PubChem BioAssay AID504810 (National Center for Advancing Translational Sciences (NCATS), 2011)
# About 670 (0.2%) of roughly 330,000 compounds were called active.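 The calls were made as follows: active = activity change below a set negative limit, meaning inhibition stronger than a set level (cut at about -70% in these data); inconclusive = activity change between two set negative limits; inactive = the rest.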 What follows is part of a selection rich in actives, with near analogues and random picks from the rest.
# Molecular target: Thyrotropin receptor (Homo sapiens) (UniProt P16473)
# Test: Antagonists of the Thyroid Stimulating Hormone Receptor: HTS campaign
# Conditions: TSHR-expressing cells, TSH-stimulated cAMP HTRF, 2 h; at 11.5 µM; hits give low values
# Outline: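 TSHR-expressing cells were treated with compounds, then stimulated with TSH at EC80 (4nM final) for 2 hours at 37 deg C. Cellular cAMP was measured by HTRF competition between lysate cAMP and cAMP-d2 for a cryptate-labelled anti-cAMP antibody.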
# % is scaled to controls: 0 for no effect and ±100 for the full control effect.
# Sequence of Thyrotropin receptor (Homo sapiens) (P16473 whole entry, looked up): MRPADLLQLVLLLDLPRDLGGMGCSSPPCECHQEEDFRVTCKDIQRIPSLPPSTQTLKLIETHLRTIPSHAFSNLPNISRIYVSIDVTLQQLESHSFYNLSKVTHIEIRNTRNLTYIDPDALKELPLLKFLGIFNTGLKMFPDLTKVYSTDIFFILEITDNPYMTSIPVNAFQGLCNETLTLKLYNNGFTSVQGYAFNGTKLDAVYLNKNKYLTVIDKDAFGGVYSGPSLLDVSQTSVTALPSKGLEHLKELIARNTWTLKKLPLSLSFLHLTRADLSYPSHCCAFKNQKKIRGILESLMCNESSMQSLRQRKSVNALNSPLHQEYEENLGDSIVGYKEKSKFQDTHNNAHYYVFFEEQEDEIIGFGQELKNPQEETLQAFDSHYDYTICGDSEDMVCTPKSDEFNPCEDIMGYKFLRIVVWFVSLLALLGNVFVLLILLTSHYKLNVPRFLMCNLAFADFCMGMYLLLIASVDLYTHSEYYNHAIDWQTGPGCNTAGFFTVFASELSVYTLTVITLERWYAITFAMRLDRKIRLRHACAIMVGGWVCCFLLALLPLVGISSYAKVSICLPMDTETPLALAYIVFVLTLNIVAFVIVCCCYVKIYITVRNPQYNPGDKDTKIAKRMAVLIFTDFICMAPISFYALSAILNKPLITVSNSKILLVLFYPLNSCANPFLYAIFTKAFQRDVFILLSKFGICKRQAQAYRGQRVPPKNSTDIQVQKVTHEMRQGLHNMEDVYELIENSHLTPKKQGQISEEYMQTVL
row,SMILES,"activity change, negative = inhibition"
1,COc1ccc(NC(=O)CN2C(=O)COc3ccc(S(=O)(=O)N4CCOCC4)cc32)cc1,-2.02% (inactive)
2,COc1cccc(CNS(=O)(=O)c2ccc3c(c2)CC(C)N3C(C)=O)c1 (centres undefined),-6.62% (inactive)
3,Cc1ccc(S(=O)(=O)N(C)c2ccc(OCC(=O)NC3=NCCS3)cc2)cc1,26.8% (inactive)
4,C=CCn1c(SCc2ccc(C(=O)NCCO)cc2)nc2ccccc2c1=O,-4.95% (inactive)
5,O=C(Nc1ccc(C(=O)NCc2ccccc2Cl)cc1)C1=CSCCO1,-135% (active)
6,O=c1cc(-c2ccccc2)[nH]c2nc(Cl)ccc12,-13.7% (inactive)
7,COc1cc(NC(=O)c2ccccc2NS(=O)(=O)c2ccc(Cl)s2)cc(OC)c1,-75.8% (active)
8,CSc1cccc(NC(=O)CN2C(=O)COc3ccc(S(=O)(=O)N4CCOCC4)cc32)c1,-134% (active)
9,CCOc1ccc(NC(=O)c2ccccc2NS(C)(=O)=O)cc1,5.45% (inactive)
10,CC(C)Cn1c(=O)c2ccccc2n2c(CCC(=O)NCc3ccccn3)nnc12,3.77% (inactive)
11,Cc1cc(C)c2c(-c3ccc(F)cc3)c(C#N)c(=O)n(C)c2n1,-4.99% (inactive)
12,COc1cccc(NC(=O)CC(c2ccc(OC(C)C)cc2)c2ccccc2OC)c1 (centres undefined),-14.4% (inactive)
13,CC(=O)Nc1ccc(NC(=O)CN2C(=O)COc3ccc(S(=O)(=O)N4CCCCC4)cc32)cc1,0.648% (inactive)
14,CN(c1ccccc1)S(=O)(=O)c1cc(C(=O)Nc2nc3ccccc3[nH]2)ccc1Cl,-76.7% (active)
15,Cc1nc2nc(CSc3nc4ccccc4s3)cc(=O)n2[nH]1,-15% (inactive)
16,CN(CC(=O)Nc1cccc(F)c1)C(=O)C1CC(=O)N(CCc2ccccc2)C1 (centres undefined),8.3% (inactive)
17,CC(=O)Oc1ccccc1C(=O)Nc1ncc([N+](=O)[O-])s1,-80.5% (active)
18,Cc1ccc(CN2CCNC(=O)C2CC(=O)NCc2csc(C(C)C)n2)cc1 (centres undefined),12.6% (inactive)
19,NC(=O)C1(N2CCCCC2)CCN(C(=O)c2ccc(C#Cc3ccccc3)o2)CC1,-75.1% (active)
20,Cc1cccc(C)c1NC(=O)CSc1nc2c([nH]1)c(=O)n(C)c(=O)n2C,-2.1% (inactive)
21,COc1ccc(CCNCc2c(-c3ccccc3)n(C)c3ccccc23)cc1,5.27% (inactive)
22,Cc1ccc2cc(C)c(N3CCN(c4ccc(F)cc4)CC3)nc2c1,12.4% (inactive)
23,CCCn1c(=O)c2[nH]c(-c3ccc(OCC(=O)NCCN)cc3)nc2n(CCC)c1=O,26.4% (inactive)

row,SMILES,"activity change, negative = inhibition"
1,N#Cc1c(Cl)nc(-c2cccnc2)nc1-c1ccccc1,3.65% (inactive)
2,Cc1cc(C)c(C#N)c(SCC(=O)Nc2ccccc2)n1,1.53% (inactive)
3,O=C(CCSCCc1ccccn1)Nc1nccs1,-1.45% (inactive)
4,COC(=O)c1ccc(S(=O)(=O)N2CCC(c3nc4ccccc4o3)CC2)cc1,-1% (inactive)
5,O=C(CN1C(=O)CSC1=O)N1CCCC(Nc2ccc(F)cc2)C1 (centres undefined),-1.23% (inactive)
6,CC(CCc1ccccc1)NCC(O)c1cccc([N+](=O)[O-])c1 (centres undefined),9.45% (inactive)
7,Cc1cnc(NC(=O)c2ccccn2)s1,6.51% (inactive)
8,CN1CCCc2cc(C#N)c(=O)[nH]c21,4.52% (inactive)
9,CCOc1ccc(C(CC(=O)O)NC(=O)C23CC4CC(CC(C4)C2)C3)cc1OC (centres undefined),-4.83% (inactive)
10,NC(=O)C1CCN(c2nc(-c3cccc(F)c3)cs2)CC1,-7.85% (inactive)
11,CCCCN(C(=O)c1ccc2ccccc2c1)c1c(N)n(CCCC)c(=O)[nH]c1=O,-8.5% (inactive)
12,COc1ccc(CNC(=O)c2nnn(CC(=O)Nc3cc(C)cc(C)c3)c2N)cc1,5.35% (inactive)
13,O=C(CSc1nc(-c2ccccc2)cs1)Nc1cccc([N+](=O)[O-])c1,-78.8% (active)
14,CN(C)c1ccc(S(=O)(=O)NCC(=O)NCC2CCCCC2)cc1[N+](=O)[O-],6.75% (inactive)
15,O=C(COC(=O)COc1cccc(F)c1)NCC1CCCCC1,8.58% (inactive)
16,COc1ccc(S(=O)(=O)n2cnc3ccccc32)c(C)c1,-81.3% (active)
17,CC1(C)O[C@@H]2[C@H](O1)[C@@H](CO)O[C@H]2n1c(N2CCCCC2)nc2c(N)ncnc21,-5.04% (inactive)
18,Cc1cc(NC(=O)CN2C(=O)NC(C)(CCc3ccccc3)C2=O)no1 (centres undefined),10.4% (inactive)
19,CC12CCC(C(=O)N(NC(=O)c3ccccc3O)C1=O)C2(C)C (centres undefined),68.7% (inactive)
20,Cc1cccc(N2CCC(NCc3c(C(=O)N4CCCCC4)nc4c(C)cccn34)CC2)c1,4.5% (inactive)
21,CNC(=O)C1CCN(S(=O)(=O)c2c(C)noc2/C=C/c2cccc(C)c2)CC1,9.08% (inactive)
22,CCOc1ccc(/C=N/OCC(=O)NCc2cccs2)cc1,-4.83% (inactive)
23,C=CCc1ccccc1OCC(O)CN1CCN(CCO)CC1 (centres undefined),3.81% (inactive)

row,SMILES,"activity change, negative = inhibition"
1,COc1ccc(N(CC(=O)NCc2ccc(F)cc2)C(=O)CCC(=O)Nc2nccs2)cc1,-77.8% (active)
2,Cc1ccc(S(=O)(=O)N2[C@@H](c3ccc(Br)cc3)C(C(=O)O)=C[C@H]2CC2CCCC2)cc1,-5.29% (inactive)
3,COc1cccc(N(CC(=O)NCc2ccccc2)C(=O)CCC(=O)Nc2nccs2)c1,-9.83% (inactive)
4,NC(=O)COC(=O)c1cc(S(=O)(=O)N2CCN(c3ccccc3)CC2)ccc1Cl,-4.47% (inactive)
5,CCC(C)NC(=O)C1CCC(=O)N1Cc1ccc(C)cc1 (centres undefined),1.98% (inactive)
6,Cc1c(C)n2c(SCC(=O)NC3CCCC3)nnc2[nH]c1=O,-8.74% (inactive)
7,Cc1ccc(C(=O)Nc2ncccc2C)cc1S(=O)(=O)N1CCOCC1,-1.78% (inactive)
8,CC(=O)c1nn(-c2cccc(Br)c2)cc1C(=O)c1cccc2ccccc12,7.96% (inactive)
9,Cc1cc2occ(CC(=O)NNC(=O)c3ccccc3F)c2cc1C,3.48% (inactive)
10,COc1cc(C2NC(=O)NC(c3ccccc3)=C2C(C)=O)c(Br)cc1OCC(N)=O (centres undefined),-8.27% (inactive)
11,COc1ccc(S(=O)(=O)N2CCN(C)CC2)c(C)c1,-0.476% (inactive)
12,Cc1ccnc(NS(=O)(=O)c2ccc(NC(=O)c3oc4ccccc4c3C)cc2)n1,-4.53% (inactive)
13,Cc1cc(C)n2nc(C(=O)OC(C)C(=O)c3cc(C)c(C)cc3C)nc2n1 (centres undefined),23.5% (inactive)
14,CSc1nnc(-c2ccc(C(F)(F)F)cn2)o1,7.33% (inactive)
15,COc1ccc(C(=O)NCC2CCCN2S(=O)(=O)c2cccs2)cc1OC (centres undefined),4.47% (inactive)
16,COc1cc([N+](=O)[O-])cc([N+](=O)[O-])c1NC(=O)N1CCOCC1,-0.913% (inactive)
17,Cn1cc(CCC(=O)NCc2ccc3c(c2)OCO3)c2ccccc21,5.66% (inactive)
18,CC(NC(=O)COC(=O)c1cc(=O)[nH]c2ccccc12)c1ccccc1 (centres undefined),-4.46% (inactive)
19,CC1(C)NC(=O)N(CC(=O)N2CCN(S(=O)(=O)c3ccccc3F)CC2)C1=O,1.38% (inactive)
20,O=C(CCCN1C(=O)CCC1=O)Nc1ccc(Cl)c(C(F)(F)F)c1,1.2% (inactive)
21,COc1ccc(S(=O)(=O)NC2(C(F)(F)F)N=C3SCCN3C2=O)cc1 (centres undefined),17.4% (inactive)
22,CSc1ccc(CNC(=O)c2ccc(NC(=O)C3=CSCCO3)cc2)cc1,17.8% (inactive)
23,CCN(Cc1ccccc1)C(=O)Cc1ccc(OC)c(S(=O)(=O)N2CCOCC2)c1,0.0578% (inactive)

row,SMILES,"activity change, negative = inhibition"
1,CCOC(=O)c1ccc(NC(=O)c2nc[nH]c2C(=O)N[C@@H](CCCCNC(=O)OC(C)(C)C)C(=O)OC(C)(C)C)cc1,-6.71% (inactive)
2,[O-][n+]1onc2c1CCc1[nH]c(-c3ccccc3)nc1-2,-36.4% (inactive)
3,COc1cccc(CNC(=O)c2nnn(CC(=O)Nc3cc(Cl)ccc3C)c2N)c1,-74.4% (active)
4,CCCN(c1ccc(C(C)C)cc1)S(=O)(=O)c1c(C)[nH]c(=O)[nH]c1=O,-12.7% (inactive)
5,CSc1nc(N(C)NC(=O)c2cccc(C)c2)c2ccccc2n1,-3.52% (inactive)
6,O=C(NC(Nc1nc2ccc([N+](=O)[O-])cc2s1)(C(F)(F)F)C(F)(F)F)c1ccccc1,-78.9% (active)
7,COc1ccc(CCNC(=O)C2CC3Cn4c(nc5cc(C)c(C)cc54)C3N2C)cc1 (centres undefined),-1.1% (inactive)
8,NC1CCN(O)C1=O (centres undefined),5.61% (inactive)
9,Fc1ccc(-n2c(Cc3ccccc3)nnc2SCc2nc(-c3ccc(Cl)cc3)no2)cc1,7.8% (inactive)
10,O=C(O)CCn1cc(/C=C/C(=O)c2ccc(Cl)cc2)c(-c2cccc(Br)c2)n1,-11.6% (inactive)
11,CC[C@]12c3[nH]c4ccc(Cl)cc4c3CCN1C(=O)[C@@H](CC(=O)NCCCOC)C[C@@H]2C(=O)N1CCN(C(=O)C2CC2)CC1,11.4% (inactive)
12,O=C(CCNC(=O)Cn1ccc2ccccc2c1=O)NCCC1=CCCCC1,9.22% (inactive)
13,NC(=O)c1ccc(Nc2ccc3nonc3c2[N+](=O)[O-])cc1,27.6% (inactive)
14,CCCC1(C(=O)OC)NC(c2ccco2)C2C(=O)N(C)C(=O)C21 (centres undefined),-3.19% (inactive)
15,Cc1nc2ccccc2c(=O)n1NC(=O)c1ccc(Cl)c([N+](=O)[O-])c1,-24.1% (inactive)
16,C/C(CCC(=O)OC[C@H]1O[C@H](C#Cc2ccccc2)C=C[C@@H]1Oc1ccc(C)cc1)=N\OC[C@@H](O)[C@H]1O[C@@H]2OC(C)(C)O[C@@H]2[C@H]1O,-3.15% (inactive)
17,COc1cc(NC(=O)c2cc([N+](=O)[O-])ccc2Br)ccc1NC(=O)c1ccco1,-16.5% (inactive)
18,Cc1sc2ncn(CC(=O)NCCCC(=O)N3CCN(c4ccccc4F)CC3)c(=O)c2c1C,3.65% (inactive)
19,Cc1cccc(NC(=O)c2ccc(S(=O)(=O)N(C)c3ccccc3)cc2)n1,-19.5% (inactive)
20,O=C(Nc1ccc(-c2cscn2)cc1)C1CCCN(Cc2ccc(CO)o2)C1 (centres undefined),14.3% (inactive)
